The text below walks through data of PubChem BioAssay (Tox21).

A short description of assay [1]: qHTS assay to identify small molecule agonists of the estrogen related receptor (ERR) signaling pathway (AID 1224820; active = well fitted curve in the direction sought with a large enough effect in the repeat runs; an effect the other way counts as inactive or inconclusive). Put shortly:
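An ERR cell line provided by NTP was seeded at 2,000 cells per well and allowed to settle for 6 h before compounds in DMSO were added. After 18 h at 37 C, luciferase activity was measured by One-Glo luminescence.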

Assay [2] is described as follows: qHTS assay to identify small molecule agonists of the estrogen related receptor signaling pathway with the pleiotropic PPARgamma coactivator (PGC) (AID 1224823; active = well fitted curve in the direction sought with a large enough effect in the repeat runs; an effect the other way counts as inactive or inconclusive; also: potency is read from the fitted curve at half-maximal effect). Put shortly: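 Compounds dissolved in DMSO are added by pin tool to PGC/ERR cells that have settled for 6 h, and incubation continues 18 h at 37 C. Reporter output is measured as One-Glo luminescence.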
Background: In qHTS, concentration-response curves come from the screen itself.

Assay [3] can be described thus: qHTS assay for small molecule agonists of the p53 signaling pathway (AID 651631). Also: nearly all actives have a fitted effect of over 15% in size. Also: potency is read from the fitted curve at half-maximal effect. Put shortly: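 Quantitative high-throughput format: 4,000 p53RE-bla HCT-116 cells/well, 5 h pre-incubation, 16 h compound exposure at 37 °C, 2 h room-temperature substrate step, fluorescence intensity measured.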
A short description of assay [4]: qHTS assay for small molecule disruptors of the mitochondrial membrane potential (AID 720635; active = well fitted curve in the direction sought with a large enough effect in the repeat runs; an effect the other way counts as inactive or inconclusive; also: potency is read from the fitted curve at half-maximal effect). Put shortly:
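Mitochondrial membrane potential tracked with Mito-MPS dye, red aggregates (ex 540/em 590 nm) against green monomers (ex 490/em 535 nm). Compound treatment 1 hr at 37C, dye 30 min in HepG2.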

Assay [5] in a line: qHTS assay to identify small molecule agonists of the estrogen related receptor (ERR) signaling pathway from Tox21 library (AID 1224849). Also: nearly all actives have a fitted effect of over 15% in size. Particulars: ERR reporter cell line, ONE-Glo luciferase, 18 h. Put shortly: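 Luciferase activity in ERR pathway reporter cells served as the agonist readout; exposure lasted 18 h at 37 C, with ONE-Glo detection after 30 min at room temperature.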

Assay [6] can be described thus: qHTS assay to identify small molecule antagonists of the estrogen receptor alpha (ER-alpha) signaling pathway using the BG1 cell line in the presence of 0.1 nM 17-beta-estradiol - cell viability counter screen (AID 1259241; active = well fitted curve in the direction sought with a large enough effect in the repeat runs; an effect the other way counts as inactive or inconclusive; also: nearly all actives have a fitted effect of over 40% in size). The method in brief:
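CellTiter-Fluor read (30 min, 37C) on ER-alpha/ERE-luc VM7Luc4E2 cells; 22 hr compound treatment; agonist 0.1 nM E2 final; same-well multiplex.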

Assay [7] in a line: qHTS assay to identify small molecule antagonists of the androgen receptor (AR) signaling pathway using the MDA cell line in the presence of 0.5 nM R1881 - cell viability counter screen (AID 1259242; active = well fitted curve in the direction sought with a large enough effect in the repeat runs; an effect the other way counts as inactive or inconclusive; also: nearly all actives have a fitted effect of over 45% in size). The method in brief:
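Cells seeded at 3,000/well and allowed 5 hr at 37C, 0% CO2 before compound transfer and R1881 (0.5 nM final) addition; 16 hr later, live-cell protease fluorescence indicated cytotoxicity.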

For assay [8], the target named is Acetylcholinesterase (Homo sapiens) (UniProt P22303). The experiment in a line: Acetylcholinesterase (AChE) small molecule antagonists: colormetric cell-based qHTS assay (AID 1347395). Also: nearly all actives have a fitted effect of over 30% in size. The method in brief:
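In this cell-based qHTS, attached SH-SY5Y cells were treated with test chemicals for 30 min, after which acetylthiocholine hydrolysis was followed by DTNB colour development over 90 min at 37 C.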

For assay [9] the target is unchanged. The experiment in a line: Acetylcholinesterase (AChE) small molecule antagonists: enzyme-based qHTS assay (AID 1347397). Also: nearly all actives have a fitted effect of over 55% in size. The following applies: Potency: AChE enzyme activity inhibition; outcome: AChE enzyme activity inhibition. Put shortly: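 Colorimetric DTNB readout of acetylthiocholine hydrolysis, 10 min at room temperature, after 30 min room-temperature exposure of 50 mU/mL recombinant human enzyme to compound; DMSO vehicle control.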

For assay [10] the target is unchanged. In words: Acetylcholinesterase (AChE) small molecule antagonists: fluorescence cell-based qHTS assay (AID 1347398). Also: nearly all actives have a fitted effect of over 50% in size. Particulars: Potency: AChE activity; outcome: AChE activity. Put shortly: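 Cellular AChE activity read as thiocholine from acetylthiocholine hydrolysis, detected by Thiolite Green fluorescence at 490/520 nm after 40 min at room temperature. Compounds were pre-incubated 30 min at 37 C on adherent SH-SY5Y cells.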

For assay [11] the target is unchanged. In words: Acetylcholinesterase (AChE) small molecule antagonists: enzyme-based qHTS assay with human liver microsomes (AID 1347399). Also: nearly all actives have a fitted effect of over 60% in size. The following applies: Potency: qHTS inhibition; outcome: qHTS inhibition. The method in brief: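 Recombinant human AChE (50 mU/mL in the enzyme mix) and human liver microsomes (0.25 mg/mL final) were preincubated with compound and NADPH (0.25 mg/mL final) for 30 min at 37 C. Acetylthiocholine/DTNB was then added; thiocholine was read colorimetrically after 10 min at room temperature.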

The nature of assay [12]: qHTS assay to identify small molecule agonists of H2AX (AID 1224845; active = well fitted activation curve with a large enough effect in the signal ratio in the repeat runs, not every such curve was filed as active; the % refers to the signal ratio; also: potency is read from the fitted curve at half-maximal effect). The method in brief: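 Phospho-H2AX Ser139 measured by HTRF (ex 320 nm; em 665 and 620 nm) after 24 hr antibody incubation. Compounds, 15 concentrations, 0.76% DMSO, were applied to CHO-K1 cells for 3hr at 37C before lysis.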
Assay [13] in a line: Caspase-3/7 induction in HepG2 cells by small molecules, qHTS assay (AID 1346978; active = well fitted curve in the direction sought with a large enough effect in the repeat runs; an effect the other way counts as inactive or inconclusive; also: nearly all actives have a fitted effect of over 15% in size). Put shortly: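 Caspase-3/7 induction was measured by Caspase-Glo 3/7 luminescence (30 min, room temperature) after a 17 hr compound exposure of wild-type HepG2 cells seeded at 2,000 per well and pre-incubated 5 hr.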
Assay [14] is described as follows: qHTS assay to identify small molecule antagonists of the estrogen related receptor (ERR) signaling pathway (AID 1224819; active = well fitted curve in the direction sought with a large enough effect in the repeat runs; an effect the other way counts as inactive or inconclusive; also: nearly all actives have a fitted effect of over 50% in size; also: potency is read from the fitted curve at half-maximal effect). The method in brief: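 Seed ERR cells 2,000/well; rest 6 h at 37 C/5% CO2; pin compounds in DMSO; incubate 18 h at 37 C; add One-Glo; wait 30 min at room temperature; measure luminescence.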
The nature of assay [15]: qHTS RealTime-Glo MT Cell Viability Assay in HEK293 cells - 0 hour (AID 1224880; active = well fitted curve in the direction sought with a large enough effect in the repeat runs; an effect the other way counts as inactive or inconclusive; also: top concentration of the series differs between compounds; nearly all actives have a fitted effect of over 45% in size). The method in brief: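 Kinetic, non-lysing viability readout. Seed HEK293 (600/well) with reagent, incubate 5 h at 37 C/5% CO2, pin 23 nL compound in DMSO, incubate at 37 C, read luminescence at 0, 8, 16, 24, 32, 40 h.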
For assay [16], the target named is Androgen receptor (Homo sapiens) (UniProt P10275). In words: qHTS assay to identify small molecule antagonists of the androgen receptor (AR) signaling pathway (AID 743035; active = well fitted inhibition curve with a large enough effect in the signal ratio in the repeat runs, not every such curve was filed as active; the % refers to the signal ratio). Put shortly:
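Reporter HEK293 cells were exposed to compounds and R1881 overnight (16 h, 37C); beta-lactamase activity was then quantified by FRET fluorescence.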

Assay [17] has the same target. The experiment in a line: qHTS assay to identify small molecule antagonists of the androgen receptor (AR) signaling pathway using the MDA cell line (AID 743042; active = well fitted curve in the direction sought with a large enough effect in the repeat runs; an effect the other way counts as inactive or inconclusive; also: nearly all actives have a fitted effect of over 55% in size). Put shortly:
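Antagonist mode: compounds plus R1881 agonist added to MDA-kb2 AR-luc cells, incubated 16 h at 37C. Luciferase reporter luminescence quantified, with multiplexed CellTiter-Fluor readout for cell viability.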

Assay [18] can be described thus: qHTS assay to identify small molecule antagonists of the estrogen receptor alpha (ER-alpha) signaling pathway using the BG1 cell line (AID 743080).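 Also: BG1 cells stimulated with 17beta-estradiol alongside compound; nearly all actives have a fitted effect of over 25% in size.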 Put shortly: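 Luciferase inhibition measured with ONE-Glo after 30 min at RT in BG1Luc4E2 cells given test compounds and 17beta-estradiol for 21.5 h at 37 C; CellTiter-Fluor viability read in the same wells beforehand.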

For assay [19], the target named is Estrogen receptor (Homo sapiens) (UniProt P03372). The experiment in a line: qHTS assay to identify small molecule antagonists of the estrogen receptor alpha (ER-alpha) signaling pathway (AID 743069; active = well fitted curve in the direction sought with a large enough effect in the signal ratio in the repeat runs, not every such curve was filed as active; the % refers to the signal ratio). Put shortly:
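Antagonist mode: compounds in DMSO were co-added with 17beta-estradiol to ER-alpha-bla HEK293 cells (2% charcoal-stripped serum) and left 18 h at 37C. Reporter inhibition was measured as FRET fluorescence after 2 h LiveBLAzer substrate at room temperature.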

Setting [20] is: at 92.4 µM (top of the series) unless noted.

The structures appear in SMILES notation. “And” between values parts separate entries of the source, which are not always exact repeats. Identical values can stand only once. Values without a mark were called inactive. Results filed as inconclusive are left out. The source made the active and inactive calls. Unless noted, calls follow the shape of the full dose curve.
% is scaled to controls: 0 for no effect and ±100 for the full control effect.

Sequence of Acetylcholinesterase (Homo sapiens) (P22303 whole entry, looked up): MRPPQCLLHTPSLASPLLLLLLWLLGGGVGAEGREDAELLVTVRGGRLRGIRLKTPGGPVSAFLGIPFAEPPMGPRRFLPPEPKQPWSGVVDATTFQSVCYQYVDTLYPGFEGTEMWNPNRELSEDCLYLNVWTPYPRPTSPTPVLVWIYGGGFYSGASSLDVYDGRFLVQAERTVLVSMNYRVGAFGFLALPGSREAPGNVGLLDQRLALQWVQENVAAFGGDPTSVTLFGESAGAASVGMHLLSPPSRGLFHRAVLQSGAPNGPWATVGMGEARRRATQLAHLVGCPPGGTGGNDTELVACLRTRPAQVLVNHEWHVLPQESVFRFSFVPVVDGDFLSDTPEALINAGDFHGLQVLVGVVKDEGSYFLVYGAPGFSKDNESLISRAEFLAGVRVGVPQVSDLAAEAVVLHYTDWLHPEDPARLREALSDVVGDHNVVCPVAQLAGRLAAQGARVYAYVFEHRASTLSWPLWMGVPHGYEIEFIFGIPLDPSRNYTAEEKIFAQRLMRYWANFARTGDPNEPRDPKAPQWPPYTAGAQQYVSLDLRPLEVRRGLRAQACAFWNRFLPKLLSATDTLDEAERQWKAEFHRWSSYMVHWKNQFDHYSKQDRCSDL
Sequence of Estrogen receptor (Homo sapiens) (P03372 whole entry, looked up): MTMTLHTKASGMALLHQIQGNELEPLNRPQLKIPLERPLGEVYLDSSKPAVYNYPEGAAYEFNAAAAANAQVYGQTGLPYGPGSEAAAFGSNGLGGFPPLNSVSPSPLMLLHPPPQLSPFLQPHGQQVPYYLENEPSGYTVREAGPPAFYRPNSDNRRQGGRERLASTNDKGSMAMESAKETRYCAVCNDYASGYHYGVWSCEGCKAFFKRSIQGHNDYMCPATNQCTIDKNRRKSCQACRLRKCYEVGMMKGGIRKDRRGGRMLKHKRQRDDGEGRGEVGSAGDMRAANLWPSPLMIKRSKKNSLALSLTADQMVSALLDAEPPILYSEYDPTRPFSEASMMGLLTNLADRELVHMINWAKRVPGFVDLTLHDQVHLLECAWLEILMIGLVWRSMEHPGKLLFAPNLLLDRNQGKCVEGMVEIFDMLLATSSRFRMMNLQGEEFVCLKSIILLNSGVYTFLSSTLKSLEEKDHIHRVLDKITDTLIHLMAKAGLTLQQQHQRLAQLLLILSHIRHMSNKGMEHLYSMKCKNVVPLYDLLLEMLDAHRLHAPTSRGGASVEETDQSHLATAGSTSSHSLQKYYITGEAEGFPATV
Sequence of Androgen receptor (Homo sapiens) (P10275 whole entry, looked up): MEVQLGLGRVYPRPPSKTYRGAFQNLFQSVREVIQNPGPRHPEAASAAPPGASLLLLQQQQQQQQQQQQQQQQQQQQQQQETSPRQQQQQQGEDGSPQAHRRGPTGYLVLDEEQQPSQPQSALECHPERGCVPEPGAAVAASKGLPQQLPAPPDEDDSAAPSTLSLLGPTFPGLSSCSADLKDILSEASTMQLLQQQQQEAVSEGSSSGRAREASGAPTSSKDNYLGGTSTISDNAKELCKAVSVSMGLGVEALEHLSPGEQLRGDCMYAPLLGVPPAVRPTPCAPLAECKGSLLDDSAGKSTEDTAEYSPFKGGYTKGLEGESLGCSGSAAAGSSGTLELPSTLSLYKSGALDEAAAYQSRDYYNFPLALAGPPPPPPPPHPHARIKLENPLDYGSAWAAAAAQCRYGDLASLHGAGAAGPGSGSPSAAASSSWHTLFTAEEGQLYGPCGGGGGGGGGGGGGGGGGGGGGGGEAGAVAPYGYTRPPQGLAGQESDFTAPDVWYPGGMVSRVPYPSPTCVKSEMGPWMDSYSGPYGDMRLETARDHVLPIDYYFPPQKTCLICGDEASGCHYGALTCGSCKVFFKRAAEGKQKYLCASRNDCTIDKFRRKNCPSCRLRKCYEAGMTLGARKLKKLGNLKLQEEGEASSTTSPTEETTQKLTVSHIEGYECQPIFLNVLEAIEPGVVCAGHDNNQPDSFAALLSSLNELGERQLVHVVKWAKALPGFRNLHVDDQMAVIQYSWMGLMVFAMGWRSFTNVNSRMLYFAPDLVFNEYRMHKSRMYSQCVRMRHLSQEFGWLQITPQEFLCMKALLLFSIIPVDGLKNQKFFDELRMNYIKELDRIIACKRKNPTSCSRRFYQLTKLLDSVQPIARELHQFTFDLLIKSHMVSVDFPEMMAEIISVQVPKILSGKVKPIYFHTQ

On to `CCNC(=O)[C@H]1O[C@@H](n2cnc3c(N)ncnc32)[C@H](O)C1O` (stereo not given in full), for which the Potency entry in assay [1] is “inactive”. In [2], the Potency was 0.168 µM (active).
As for `O=C(O)/C=C\C(=O)O`, the Potency result in assay [3], in assay [4], in [6], in [7], in assay [8] and in assay [9] was “inactive” throughout. Moreover, the Potency result in assay [10] and in [11] was “inactive” each time. The activity change, positive = activation is 6.09% in assay [5] (at 42.5 µM (top of the series)); 3.24% and 1.53% in assay [5] (at 92.4 µM (top of the series)).
Regarding `O=C(O)/C=C/C(=O)O`, the Potency entry in assay [3], in assay [6], in [7], in [8], in [9] and in [10] was “inactive” throughout. In assay [11], the Potency result is “inactive”. For the same compound, the activity change, positive = activation in assay [5] (setting [20]) is 4.47% and 1.26%.
Consider `ClC(Cl)(Cl)c1ccc(C(Cl)(Cl)Cl)cc1`, for which the Potency in assay [12] is 112 µM (active). Also, the Potency result in assay [8], in [9], in assay [10] and in assay [11] was “inactive” throughout.
On to `O=P(OC(CCl)CCl)(OC(CCl)CCl)OC(CCl)CCl`, for which the Potency entry in assay [3], in assay [12], in [13], in [8], in [9] and in assay [10] was “inactive” in each case. For the same compound, the Potency result in [11] is “inactive”.
Turning to `CCC1C(=O)OCC1Cc1cncn1C` (stereo not given), in [5] (setting [20]), the activity change, positive = activation was 4.65% [at 42.5 µM]. Moreover, the Potency entry in assay [8], in assay [9], in [10] and in assay [11] was “inactive” each time.
As for `O=S1(=O)N(CCN2CC=C(c3c[nH]c4cc(F)ccc34)CC2)c2cccc3c2N1CCC3`, in [14], the Potency was 16.2 µM (active). The Potency entry in [1] and in assay [2] was “inactive” throughout.
With `Clc1ccc(C(c2ccc(Cl)cc2)n2cc[n+](CC(OCc3ccc(Cl)cc3Cl)c3ccc(Cl)cc3Cl)c2)cc1` (stereo not given), the Potency in [14] was 19.6 µM (active). For the same compound, the Potency result in assay [1] and in [2] was “inactive” in each case.
In the case of `C/C=C(/C)C(=O)O[C@H]1C(C)=C2[C@H]([C@@H]1OC(=O)CCCCCCC)[C@@](C)(OC(C)=O)C[C@H](OC(=O)CCC)[C@@]1(O)[C@H]2OC(=O)[C@@]1(C)O`, the Potency in assay [14] is 0.246 µM (active). The Potency result in assay [1] and in assay [2] was “inactive” throughout.
With `CCn1cnc2c(Nc3cccc(Cl)c3)nc(N[C@@H]3CCCC[C@@H]3N)nc21`, the Potency result in assay [14] and in assay [2] was “inactive” in each case.
Consider `C[N+]1(C)[C@@H]2CC(OC(=O)[C@H](CO)c3ccccc3)C[C@H]1[C@@H]1O[C@@H]12` (stereo not given in full), for which the Potency result in assay [8], in assay [9], in [10] and in assay [11] was “inactive” throughout.
For the compound `CC(=O)c1c(O)c(C)c(O)c(Cc2c(O)c3c(c(C(=O)/C=C/c4ccccc4)c2O)OC(C)(C)C=C3)c1O`, in assay [14], the Potency was 10.6 µM (active). Further, the Potency result in [1] and in assay [2] was “inactive” each time.
Consider `O=[N+]([O-])c1ccccc1Cl`, for which the outcome in assay [15] was inactive. Moreover, the Potency result in assay [13] was “inactive”.
Regarding `Clc1nc(Cl)c(Cl)c(Cl)c1Cl`, the Potency result in [12], in assay [8], in assay [9], in assay [10] and in assay [11] was “inactive” each time.
`Cc1ccc2ccccc2c1C`: the result in assay [15] was inactive.
As to `c1cc2c(c(NC3=NCCN3)c1)CCCC2`, the Potency entry in [3], in [4], in assay [16] and in assay [17] was “inactive” in each case.
As to `C[C@]12CC[C@H]3[C@@H](CCC4=C(O)C(=O)CC[C@@H]43)[C@@H]1CC[C@@H]2OC(=O)CCC1CCCC1`, the Potency entry in assay [3], in [4] and in assay [18] was “inactive” throughout.
Turning to `CCCC(C)(COC(N)=O)COC(=O)NC1CC1` (stereo not given), the Potency entry in [4], in [19] and in assay [18] was “inactive” in each case.
Consider `CCOc1ccc2c3c1O[C@H]1[C@@H](O)C=C[C@H]4[C@@H](C2)N(C)CC[C@@]341`, for which the Potency entry in [3], in assay [19] and in assay [18] was “inactive” each time.
Turning to `C[C@@H](CO)NC(=O)[C@@H]1C=C2c3cccc4[nH]cc(c34)C[C@H]2N(C)C1`, the Potency entry in assay [3], in [16] and in [17] was “inactive” each time. Moreover, the Potency in [4] was 9.44 µM (active).
In the case of `O=c1[nH]cc(N(CCCl)CCCl)c(=O)[nH]1`, in assay [3], the Potency was 21.1 µM (active). Further, the Potency result in [19] and in [18] was “inactive” throughout.
Consider `CCCCNCC(O)c1ccc(O)cc1` (stereo not given), for which the Potency result in assay [3] and in assay [4] was “inactive” each time.
Turning to `CNC(=O)OCC[N+](C)(C)C`, the Potency result in assay [3], in assay [4] and in assay [19] was “inactive” in each case.
Regarding `CC(=O)OCC(=O)[C@H]1CC[C@H]2[C@@H]3CC[C@H]4C[C@H](O)CC[C@]4(C)[C@H]3C(=O)C[C@]12C`, the Potency result in assay [3], in [19] and in assay [18] was “inactive” in each case.
As to `O=C1CN(O)C(c2ccccc2)=c2cc(Cl)ccc2=N1`, the Potency entry in assay [3], in assay [4], in assay [16] and in assay [17] was “inactive” each time.
For the compound `O=S(=O)(O)c1cc(O)ccc1O`, the Potency result in assay [4], in assay [6] and in [7] was “inactive” throughout.
Turning to `CCC1(c2cnc[nH]2)Cc2ccccc2C1`, the Potency result in assay [19], in assay [6], in assay [7], in assay [8], in assay [9] and in assay [10] was “inactive” in each case. In assay [11], the Potency entry was “inactive”.
